Bioassay records deposited in PubChem by National Center for Advancing Translational Sciences (NCATS).
The full list was thinned out, with hits kept by preference.
Methyltransferases = Primary Screen for Target Class Profiling of Small Molecule Inhibitors of Methyltransferases; purified enzyme, MTase-Glo SAH luminescence; hits give low values; calls only at 40 µM; 25,000 tested, 3.9% active; AID 1745853, 2022; call rule not given here
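Each enzyme was reacted with SAM and its substrate, with compounds tested once at 40 uM; SAH formed was read by MTase-Glo luminescence.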
* hit, by the source's call. % is set by controls: 0 for no effect and ±100 for the full control effect.

What do the screens show for `C=C(CO[C@@H]1O[C@H](CO[C@@H]2OC[C@](O)(CO)[C@H]2O)[C@@H](O)[C@H](O)[C@H]1O)C1Cc2cc(C(C)=O)ccc2O1` (stereo partly drawn)?
Methyltransferases: inactive

How did CC(C)CCNC(=O)C1c2c(n(C)c3ccccc23)SCC(=O)N1c1cc(F)ccc1F (stereo not drawn) do in these assays?
Methyltransferases: inactive

Results for CN1CCN(C(=O)c2ccc3cc(CCNc4ncnc5ccc(C#N)cc45)ccc3c2)CC1 ?
Methyltransferases: active

Results for CCCC1c2cccn2CCN1C(=O)NC(C)C (stereo not drawn) ?
Methyltransferases: inactive

What do the screens show for `O=C1CN(Cc2ccccc2)S(=O)(=O)c2ccccc2N1Cc1ccccc1`?
Methyltransferases: inactive

How did NS(=O)(=O)NCCNc1nonc1C(=Nc1ccc(F)c(Br)c1)NO do in these assays?
Methyltransferases: inactive

How did COC1CCC12CCN(Cc1ccc(C)s1)CC2 (stereo not drawn) do in these assays?
Methyltransferases: inactive

Results for Cn1c(=O)c2ccc(C(=O)NC3CCCC3)cc2n2c(=O)n(CC(=O)Nc3cc(F)ccc3F)nc12 ?
Methyltransferases: inactive

How did CCc1ccc(N2C(=O)c3cc(C(C)(C)C)nn3CC2(C)C(=O)NCc2ccccc2)cc1 (stereo not drawn) do in these assays?
Methyltransferases: inactive

What do the screens show for `O=C1NC(Cc2c[nH]c3ccccc23)C(=O)NC1Cc1cnc[nH]1` (stereo not drawn)?
Methyltransferases: inactive

What do the screens show for `COc1ccc(S(=O)(=O)N2CCC(Cc3nncn3C(C)C)CC2)cc1`?
Methyltransferases: inactive

How did CN1[C@H](C(=O)O)C[C@H](C(=O)NCC2(CO)CCCC2)[C@@H]1c1ccccc1F do in these assays?
Methyltransferases: inactive

Results for CC1=C2C3OC(=O)C(C)C3(O)CCC2(C)CCC1 (stereo not drawn) ?
Methyltransferases: inactive

How did COc1cccc(CN2C(=O)c3cc4ccccc4n3CC2(C)C(=O)NC2CCCC2)c1OC (stereo not drawn) do in these assays?
Methyltransferases: inactive

What do the screens show for `Cc1ccsc1C(=O)N1CCN(c2cc(-c3cccs3)[nH]n2)CC1`?
Methyltransferases: inactive

Results for COc1ccc(C(=O)NCCc2ncc(C)n2C2CC2)cn1 ?
Methyltransferases: inactive

How did Cc1ccccc1Cn1nc2n(CC(C)C)c(=O)c3ccccc3n2c1=O do in these assays?
Methyltransferases: inactive

Results for COCCc1noc(C2Cc3ccccc3N2C(=O)Cc2ccc(OC)c(OC)c2)n1 (stereo not drawn) ?
Methyltransferases: inactive

How did COc1cc2ncnc(Nc3cccc(Cl)c3)c2cc1OC do in these assays?
Methyltransferases: active

Results for C=CC(C)(CCC=C(C)C)O[C@@H]1O[C@H](CO)[C@@H](O)[C@H](O)[C@H]1O (stereo partly drawn) ?
Methyltransferases: inactive

Results for O=C(NCc1ccc(Cl)cc1)c1ccc2c(=O)[nH]c3c(C(=O)NC4CCCC4)sc(=S)n3c2c1 ?
Methyltransferases: active

How did O=C(CCc1nnc2n(Cc3ccccc3)c(=O)c3ccccc3n12)N1CCN(C2CCCCC2)CC1 do in these assays?
Methyltransferases: inactive

Results for COc1ccccc1N1CCN(CCCCN2C(=O)c3ccccc3C2=O)CC1 ?
Methyltransferases: inactive

What do the screens show for `CC(C)=CCC(O)/C(C)=C/CO[C@@H]1O[C@H](CO)[C@@H](O)[C@H](O)[C@H]1O` (stereo partly drawn)?
Methyltransferases: active

What do the screens show for `C=C1C(=O)O[C@@H]2/C=C(\C)CC/C=C(\C)CC[C@@H]12`?
Methyltransferases: inactive

How did O=C(C1CCCN1[S+](=O)([O-])c1cccc(C(F)(F)F)c1)N1CCC(c2nc3ccncc3[nH]2)C1 (stereo not drawn) do in these assays?
Methyltransferases: inactive

Results for C[C@@H]1CN(C(=O)c2cc(S(N)(=O)=O)ccc2F)CC[C@]1(C)O ?
Methyltransferases: inactive

Results for Nc1ccc(-c2cnc(N)c(-c3ccc(Cl)cc3)c2)cn1 ?
Methyltransferases: active

Results for CCOc1cc2ncc(C#N)c(Nc3ccc(OCc4ccccn4)c(Cl)c3)c2cc1NC(=O)/C=C/CN(C)C ?
Methyltransferases: inactive

How did O=[N+]([O-])c1cc(S(=O)(=O)Nc2ccc(O)c3ccccc23)ccc1Cl do in these assays?
Methyltransferases: active

What do the screens show for `Cc1cc(C)cc(NC(=O)CSc2nnc3n(C)c(=O)c4ccc(C(=O)NC5CCCC5)cc4n23)c1`?
Methyltransferases: inactive

Results for CC(=O)N1CCC(c2nnc3n2C(C(=O)Nc2ccc(C)cc2)CC3)CC1 (stereo not drawn) ?
Methyltransferases: inactive

What do the screens show for `CC(C)CCNS(=O)(=O)c1ccc2[nH]c(=O)[nH]c2c1`?
Methyltransferases: inactive

What do the screens show for `Cc1ccc2c(c1)c(=O)[nH]c1c(C(=O)NCc3ccc4c(c3)OCO4)sc(=S)n12`?
Methyltransferases: active

How did CC1CC(=O)C2=C(O1)OC1(C)CCC3C(C)(C)C4OC4C(=O)C3(C)C1C2 (stereo not drawn) do in these assays?
Methyltransferases: active

What do the screens show for `C=CCn1c(=O)c2ccc(C(=O)NC(C)CC)cc2n2c(=O)[nH]nc12` (stereo not drawn)?
Methyltransferases: inactive

Results for CCCc1nn(-c2cccc(C)c2)c(=O)n1CC(=O)NCc1ccc(C)o1 ?
Methyltransferases: inactive

Results for CC(CCO)CCC1C2(C)CCCC(C)(C)C2CC[C@@]1(C)O (stereo partly drawn) ?
Methyltransferases: inactive

What do the screens show for `Cc1cc(C)cc(NC(=O)Cn2c(=O)oc3cc(S(=O)(=O)N4CCCCC4)ccc32)c1`?
Methyltransferases: inactive

Results for O=C(c1ccc2ccccc2n1)N1CC2CC(C1)[C@H]1CCCC(=O)N1C2 (stereo partly drawn) ?
Methyltransferases: inactive

What do the screens show for `CCC(=O)N1CCc2c(C(=O)N3CCCCC3)cccc21`?
Methyltransferases: inactive

How did CC(=O)O[C@@H]1C(=O)C(C)=C(CCC(C)CC(=O)O)[C@@]2(C)CCCC(C)(C)C12 (stereo partly drawn) do in these assays?
Methyltransferases: inactive

Results for COc1ccc(-c2cnc3ccc(NCc4ccc(S(N)(=O)=O)cc4)nn23)cc1OC ?
Methyltransferases: active

How did Cc1nc(C)c(C(=O)N2CCC3(CC2)CC(N(Cc2ccccc2)C2CC2)CCO3)s1 (stereo not drawn) do in these assays?
Methyltransferases: inactive

Results for C/C=C(\C)C(=O)O[C@H]1[C@@H](O[C@]2(COC(=O)CC(C)C)O[C@H](COC(=O)C(C)C)[C@@H](OC(C)=O)[C@@H]2O)O[C@H](COC(C)=O)[C@@H](O)[C@@H]1O ?
Methyltransferases: active

Results for CC1CCN(S(=O)(=O)c2ccc3c(ccn3CCC(=O)NCc3ccc4c(c3)OCO4)c2)CC1 ?
Methyltransferases: inactive

How did N[C@@H]1c2cccnc2[C@H](OC(=O)N2CCC(n3c(=O)[nH]c4ncccc43)CC2)CC[C@H]1c1cccc(F)c1F do in these assays?
Methyltransferases: inactive

What do the screens show for `CC1(CO)CC[C@]2(C(=O)O[C@@H]3O[C@H](CO)[C@@H](O)[C@H](O)[C@H]3O)CC[C@]3(C)C(=CCC4[C@@]5(C)CC[C@H](O[C@@H]6O[C@H](C(=O)O)[C@@H](O)[C@H](O)[C@H]6O)C(C)(C)C5CC[C@]43C)C2C1` (stereo partly drawn)?
Methyltransferases: inactive

What do the screens show for `CC1(C(=O)NC2CCCCC2)Cn2c(cc3sccc32)C(=O)N1C1CCCCCC1` (stereo not drawn)?
Methyltransferases: inactive

How did CC(=O)Nc1c2n(c3ccc(F)cc13)CC(C)(C(=O)NCCC(C)C)N(Cc1ccc(F)cc1)C2=O (stereo not drawn) do in these assays?
Methyltransferases: inactive

What do the screens show for `CNC(=O)c1cc(-c2cnc(OC)nc2)cc2c1OCCN2Cc1cccnc1`?
Methyltransferases: inactive
